MITF primary: MITF inhibitors, primary screen, biochemical, AlphaScreen, human | Microphthalmia-associated transcription factor (Homo sapiens), O75030 | AlphaScreen MITF homodimerization, bead proximity signal | inhibition, % at 2.6 µM | actives 0.91% (n = 650,000); in the data active = inhibition above about 50%;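 note: 0% = vehicle wells with protein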
TEAD-YAP block: TEAD-YAP interaction inhibition, primary screen, TEAD-YAP interaction inhibitor project, luminescence, HEK-TIYL cells. TEAD-Gal4/YAP UAS-luciferase luminescence. AID 1259422, 2018. inhibition, % at 9.12 µM. actives 1.4% (n = 640,000); in the data active = inhibition above about 32%;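 note: 0% = median of test compound wells and 100% = reference inhibitor wells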
GPR151 ag: activators of human GPR151, primary screen, cell-based, PathHunter beta-arrestin, luminescence | PathHunter beta-arrestin GPR151 cells | activation, % at 11.2 µM | actives 1% (n = 650,000) | AID 1508602, 2020; in the data active = activation above about 4.9%;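 note: 0% = median of compound wells and 100% = cells with positive control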
FBW7 activator: FBW7 E3 ligase activators, primary screen, biochemical, AlphaScreen, human. F-box/WD repeat-containing protein 7 (Homo sapiens), Q969H0. actives 0.13% (n = 650,000). AlphaScreen FBW7–phospho-cyclin E peptide binding, activator screen. normalized activity (activation), % at 26.1 µM. AID 1259310, 2017; in the data active = normalized activity above about 1.9%;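 note: purified mutant Fbw7 with reduced substrate affinity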
GPR151 conf act: GPR151 activators, triplicate retest, confirmation, cell-based, PathHunter beta-arrestin, luminescence | 6,700 tested, under 10 active | activation, % at 11.2 µM | GPR151 PathHunter beta-arrestin cells, 90 min; % of EA-reagent control over plate median | AID 1508609, 2020 | shares compounds with GPR151 ag;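 active = mean percent activation across replicates above the confirmation screen cutoff of 4.91%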
GPR119 ag: GPR119 activators in beta-arrestin cells, counter-screen for GPR151 activator project, cell-based, PathHunter beta-arrestin, luminescence, triplicate; activation, % at 11.2 µM; shares compounds with GPR151 ag; AID 1508611, 2020; 90 min; 0 = compound-well median, 100 = enzyme-acceptor control; actives 0.3% (n = 6,700);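 active = mean percent activation in the counterscreen above 29.09%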;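 note: counterscreen on off-target GPR119 to flag nonselective hits from the GPR151 activator screen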
Target sequence (Q8TDV5 whole entry, looked up): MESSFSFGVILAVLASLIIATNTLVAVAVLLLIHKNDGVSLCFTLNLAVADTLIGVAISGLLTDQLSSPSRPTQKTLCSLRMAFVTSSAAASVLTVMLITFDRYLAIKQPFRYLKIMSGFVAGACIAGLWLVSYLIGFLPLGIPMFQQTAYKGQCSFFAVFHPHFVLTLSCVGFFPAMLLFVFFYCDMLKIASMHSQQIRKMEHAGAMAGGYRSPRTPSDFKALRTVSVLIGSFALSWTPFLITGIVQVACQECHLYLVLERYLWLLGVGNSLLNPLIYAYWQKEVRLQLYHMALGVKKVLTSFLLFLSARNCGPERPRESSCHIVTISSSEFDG
* marks the source's active call; other numbers are inactive results; nt = no result given; ! = not active in a repeat. Sampled rows, rich in hits. Any-hit rate of the full collection: about 3.5%.

SMILES	MITF primary	TEAD-YAP block	GPR151 ag	FBW7 activator	GPR151 conf act	GPR119 ag
CCN1CCN(C(=S)Nc2ccccc2F)CC1	-0.2	0.1	-0.1	0.0	nt	nt
COC1=CC(=O)C[C@@H](C)[C@]12Oc1c(Cl)c(OC)cc(OC)c1C2=O	-6.7	42.9*!	5.4*!	0.1	0.4	2.0
Nc1nc(NCCc2ccc(O)cc2)cc(-c2ccc(C(=O)NC3CC3)cc2)n1	1.5	3.1	6.8*	0.2	-0.5	-9.8
COc1ccc(NC(=O)c2ccc(N3C(=O)c4cccc([N+](=O)[O-])c4C3=O)cc2)cc1	17.2	-1.5	-0.4	0.8	nt	nt
O=C(N/N=C/c1cccs1)c1cc2ccccc2cc1O	8.6	-4.1	0.0	0.1	nt	nt
COc1ccc(N2C(=O)C3CCCN3C2c2ccccc2OC)cc1 (centres undefined)	-13.4	-7.3	6.1*	0.0	-0.1	-8.0
O=C1CCCCc2sccc2N1	-2.4	0.7	6.4*	-0.1	0.9	-4.4
CC(C)c1ccc(C2=C/C(=C/c3ccccc3Cl)C(=O)O2)cc1	8.1	-4.1	1.3	-0.1	nt	nt
CCC1Sc2cc(S(=O)(=O)CCC(=O)NCC(C)c3ccccc3)ccc2NC1=O (centres undefined)	6.9	7.3	0.7	0.1	nt	nt
CC(=O)c1ccc(NC(=O)CSc2ccc3nnc(-c4ccc(C)cc4)n3n2)cc1	12.5	6.1	5.8*	-0.1	-0.6	7.8
N#Cc1c(NC(=O)c2ccc(CSc3ccc(Cl)cc3)cc2)sc2c1CCCC2	6.4	4.4	1.6	0.0	nt	nt
COc1ccc(CCNC(=O)COc2ccc(C(C)C)cc2)cc1	-6.1	3.0	6.7*	-0.1	-0.5	-11.8
Nc1c(N=Nc2ccc(-c3ccc(N=Nc4cc(S(=O)(=O)O)c5ccccc5c4N)cc3)cc2)cc(S(=O)(=O)O)c2ccccc12	23.0	2.3	-3.6	-0.6	nt	nt
OCCOc1ccc(CN2CCN(Cc3ccc(F)c(F)c3)C(CCO)C2)cc1 (centres undefined)	14.9	8.0	6.8*	0.1	-0.7	-13.9
CCN(CCN(C)C)Cc1ccc(F)c(Br)c1	27.2	7.5	-0.5	0.4	nt	nt
O=C(CN1CCCCC1)Nc1c2c(nc3ccccc13)N(c1ccccc1)CC2	32.4	0.1	1.4	0.1	nt	nt
CCCSc1nnc2c(n1)OC(c1ccc(SC)cc1)Nc1ccccc1-2 (centres undefined)	3.5	-59.5	5.6*	0.2	-0.2	4.7
CS(=O)(=O)N1CCN(C(=O)c2ccncc2)CC1	0.9	6.0	5.6*	0.0	-0.5	2.2
Cc1cc(NC(=O)C2CC2)n(-c2nc3ccccc3[nH]2)n1	-0.8	28.7	9.1*	-0.1	-0.2	-5.2
CC1=C2C(O)C(=O)OC3CC4C(C)(C)C(=O)C=C[C@]4(C)C(CC1)[C@]23C (some centres undefined)	-3.5	-6.4	6.0*	0.0	-0.3	7.4
COc1ccc(S(=O)(=O)NC(C(=O)O)C(C)O)cc1 (centres undefined)	7.0	1.0	0.1	0.1	nt	nt
COc1cccc(NC(=O)CSc2nc(NCc3ccc(Cl)cc3)c3ccccc3n2)c1	-3.0	-9.2	1.3	0.1	nt	nt
CCOc1cccc(NC(=O)/C(C#N)=C\c2ccc(OCC(=O)O)c(Br)c2)c1	-8.8	4.3	6.1*	-0.1	-0.7	-9.0
COC(=O)c1[nH]ncc1Br	7.9	2.7	6.1*	0.0	-0.2	-13.8
CCc1ccccc1NC(=O)C(=O)NCCOC	-24.8	8.1	-0.4	0.0	nt	nt
CCC1CCCCN1S(=O)(=O)c1ccc(OC)cc1 (centres undefined)	3.8	6.8	0.3	-0.1	nt	nt
COc1cc(Cc2nccc3cc(OC)c(OC)cc23)c(NC(=O)c2ccc([N+](=O)[O-])cc2)cc1OC	0.8	-0.8	2.4	0.1	nt	nt
CC(=O)Nc1nnc(SCc2cc(=O)c(OC(=O)c3ccccc3[N+](=O)[O-])co2)s1	12.4	6.4	6.4*	-0.1	0.3	0.5

Compound activity from PubChem BioAssay.
